The results in this text go back to PubChem BioAssay (NCATS).

Results filed as inconclusive are left out. Activity calls are given as the source filed them. Calls follow the shape of the dose curve; as a rule, active = well fitted inhibition curve with a large enough effect; inconclusive = small, poorly fitted or top-dose-only effect; inactive = flat fitted curve, though single readings scatter.

This assay has as its system NIH3T3. Put plainly: Cytotoxic Profiling of Annotated Libraries Using Quantitative High-Throughput Screening (AID 1296008). Also: nearly all actives have a fitted effect of over 60% in size. As to conditions: Five cell lines viability, CellTiter-Glo ATP luminescence, 48-72 h; max response: hits give low values. The method, boiled down:
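Cells exposed to compounds for 48 or 72 hr at 37 degrees Celsius. Viability read as ATP-coupled luminescence with CellTiter-Glo after 10 min at room temperature.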
On the technique in general: Cellular ATP, detected with luciferase, serves as a proxy for viable cell number.
With `COc1cccc(OC)c1-c1ccc(C[C@H](NC(=O)c2c(Cl)cccc2Cl)C(=O)O)cc1`, the call was inactive.

Regarding `Nc1ncnc2c1c(COc1cccc(Cl)c1)nn2C1CCOCC1`, the compound was classed as inactive.

As to `C=C1CC/C=C(/C(=O)O)CCC2C1CC2(C)C` (stereo not drawn), the call was inactive.

As for `COC(=O)C1=CO[C@@H](O[C@@H]2O[C@H](CO)[C@@H](O)[C@H](O)[C@H]2O)[C@@H]2[C@@H](C)[C@@H](O)C(O)[C@H]12` (stereo partly drawn), the compound was called inactive.

Consider `C=C1C(=O)O[C@@H]2CC(C)=C([C@@H](C)CCCOC(C)=O)[C@@H](O)[C@H]12`, for which the outcome was inactive.

In the case of `O=C(C[C@@H]1C(C(=O)O)=CO[C@@H](O[C@@H]2O[C@H](CO)[C@@H](O)[C@H](O)[C@H]2O)/C1=C\CO)OCCc1ccc(O)c(O)c1`, the compound was classed as inactive.

`C/C1=C\CC(C)(C)/C=C/C/C(C(=O)O)=C/CC1`: the result was inactive.

Consider `OC[C@H]1O[C@@H](OCc2ccccc2)[C@H](O[C@@H]2OC[C@@H](O)[C@H](O)[C@H]2O)[C@@H](O)[C@@H]1O`, for which the call was inactive.

Regarding `COc1cc(/C=C/C(=O)O)ccc1O[C@@H]1O[C@H](CO)[C@@H](O)[C@H](O)[C@H]1O[C@@H]1OC[C@](O)(CO)[C@H]1O`, the outcome was inactive.

`COC(=O)C1(C)CCCC2(C)c3ccc(C(C)C)cc3C(O)C(O)C12` (stereo not drawn): the compound was called inactive.

Turning to `O=C(O)CC(CCc1ccccc1)OC1OC(CO)C(O)C(O)C1O` (stereo not drawn), the result was inactive.

On to `CC1=C[C@@H]2[C@H]3[C@@H]4O[C@@](C)(CC[C@H]4O)[C@H]3CC(=O)[C@]23C(=O)N[C@@H](CC(C)C)[C@@H]3[C@@H]1C`, for which the compound was classed as inactive.

As for `COc1ccc(/C=C/C(=O)O[C@@H]2[C@@H](O[C@@H]3O[C@H](CO)[C@@H](O)[C@H](O)[C@H]3O)[C@@H](O)[C@H](O[C@H]3C4C=CO[C@@H](O[C@@H]5O[C@H](CO)[C@@H](O)[C@H](O)[C@H]5O)C4[C@@]4(CO)O[C@@H]34)O[C@H]2C)cc1` (stereo partly drawn), the result was inactive.
